# Assay results from article PMC4336329 (PLoS ONE, 2015).
# The whole screen tested about 310,000 compounds, of which about 14,000 (4.5%) showed an effect of 50% or more. Effects have a minus sign here. Only a selection was taken, and strong results are over-represented in it overall.
# Biological target: human ether-à-go-go-related gene (hERG) potassium channel (human, UniProt Q12809)
# Experiment: primary screen, population patch clamp on CHO cells stably expressing hERG; higher = less effect of the substance
# 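Note: peak tail current of the secondary pulse compared with the same well before compound.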
# Sequence of human ether-à-go-go-related gene (hERG) potassium channel (Q12809 whole entry, looked up): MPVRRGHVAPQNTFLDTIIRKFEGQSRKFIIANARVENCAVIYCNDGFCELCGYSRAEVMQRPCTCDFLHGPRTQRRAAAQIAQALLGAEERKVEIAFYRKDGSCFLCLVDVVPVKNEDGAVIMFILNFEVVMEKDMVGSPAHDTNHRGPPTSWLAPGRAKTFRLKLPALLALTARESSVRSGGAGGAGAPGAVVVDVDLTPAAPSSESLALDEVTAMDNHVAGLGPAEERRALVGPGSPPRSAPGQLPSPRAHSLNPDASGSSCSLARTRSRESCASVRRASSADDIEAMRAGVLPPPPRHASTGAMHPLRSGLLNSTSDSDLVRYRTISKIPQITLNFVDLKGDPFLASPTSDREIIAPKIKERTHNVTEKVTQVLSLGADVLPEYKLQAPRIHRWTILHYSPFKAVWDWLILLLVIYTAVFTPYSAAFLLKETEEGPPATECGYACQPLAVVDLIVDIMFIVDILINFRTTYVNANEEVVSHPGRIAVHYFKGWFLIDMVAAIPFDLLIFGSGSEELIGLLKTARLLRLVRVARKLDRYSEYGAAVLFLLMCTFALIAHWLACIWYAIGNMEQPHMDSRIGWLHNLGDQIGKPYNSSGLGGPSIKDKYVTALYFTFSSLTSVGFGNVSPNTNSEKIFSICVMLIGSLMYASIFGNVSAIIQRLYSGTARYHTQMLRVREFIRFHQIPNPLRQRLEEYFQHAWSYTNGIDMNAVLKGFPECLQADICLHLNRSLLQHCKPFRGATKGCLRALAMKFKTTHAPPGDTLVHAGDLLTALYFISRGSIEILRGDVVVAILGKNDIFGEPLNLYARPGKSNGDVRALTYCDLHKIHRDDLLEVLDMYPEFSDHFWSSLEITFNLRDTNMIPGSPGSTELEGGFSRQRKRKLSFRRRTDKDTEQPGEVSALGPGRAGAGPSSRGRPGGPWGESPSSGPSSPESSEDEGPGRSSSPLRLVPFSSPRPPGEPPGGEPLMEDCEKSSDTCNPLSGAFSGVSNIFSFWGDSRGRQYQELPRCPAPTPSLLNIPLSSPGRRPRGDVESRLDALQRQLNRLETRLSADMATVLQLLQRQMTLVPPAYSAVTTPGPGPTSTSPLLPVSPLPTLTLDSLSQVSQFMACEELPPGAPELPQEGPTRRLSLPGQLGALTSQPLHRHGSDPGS
row,Structure (SMILES),"hERG current change (%, negative = inhibition) at 10uM [%]"
1,C=CCc1ccccc1OCC(O)CN(CC)CC.Cl (stereo not shown),-30.5
2,COc1ccc(NC(=O)CCN2CCN(S(=O)(=O)c3ccc(F)cc3)CC2)cc1,-6.32
3,O=S(=O)(NCC(c1cccnc1)N1CCN(Cc2ccccc2)CC1)c1ccc(Cl)cc1 (stereo not shown),-78.3
4,COc1ccc(Nc2cc3n(c(=O)n2)CCc2cc(OC)c(OC)cc2-3)cc1,4.8
5,CCCn1c2ccc(F)cc2c2nnc(SCCN3CCOCC3)nc21,-35.8
6,CC(C)Cc1ccc(CN2CCCC(NC(=O)CCN3CCOCC3)C2)cc1 (stereo not shown),-37.4
7,O=C(OCc1ccccc1F)c1ccc2c(c1)-c1ccccc1C2=O,16.4
8,Cc1nc(SCC(=O)N2CCN(C(=O)c3ccco3)CC2)c2c(C)c(C)sc2n1,-66.8
9,O=C(c1ccco1)N1CCN(Cc2cc(=O)c(OCc3cccc(Cl)c3)co2)CC1,-74.7
10,CCN(CC(=O)NCc1ccc(Cl)cc1)C(=O)c1cccc(S(=O)(=O)Nc2ccc(OC)cc2)c1,-0.458
11,C=CCN(c1ccccc1C(=O)O)S(=O)(=O)c1ccc(NC(=O)OC)cc1,4.39
12,CC(C)(C)C(=O)NC(Nc1cccc2cccnc12)C(Cl)(Cl)Cl (stereo not shown),-1.6
13,Cc1cccc(OCC(O)CN2CCOCC2)c1.Cl (stereo not shown),10.9
14,CCn1c(SCc2c(Cl)cccc2Cl)nnc1-c1nn(-c2ccccc2)ccc1=O,-66.1
15,O=C1OCCN/C1=C\C(=O)c1ccc(Cl)cc1,14.5
16,Cc1ccc(C)c2sc(NC(=O)c3nc4ccccc4s3)nc12,2.76
17,CCC(=O)N1CCc2cc(S(=O)(=O)CCC(=O)NC3CCCCC3)ccc21,5.33
18,c1ccc(CN2CCN(c3nc4ccccc4s3)CC2)cc1,11.8
19,COc1cccc2[nH]c3c(N4CCN(Cc5ccc6c(c5)OCO6)CC4)ncnc3c12,-17.3
20,CC(C)=CC(=O)N1CCCC(N2CCN(c3ccc(F)cc3)CC2)C1 (stereo not shown),-0.816
21,O=C(N/N=C/c1cccc([N+](=O)[O-])c1O)C(O)(c1ccccc1)c1ccccc1,8.16
22,Cc1cc(OCC(O)CN)ccc1Cl (stereo not shown),8.74
23,O=C(CSc1nc2ccccc2c(=O)n1CC1CCCO1)N1CCN(c2ccccc2)CC1 (stereo not shown),-73.4
24,O=C(NNC(=O)c1cnccn1)c1ccc(Cl)cc1,10.1
25,Br.O=[N+]([O-])c1ccc(CSC2=NCCN2)cc1,-15.3

row,Structure (SMILES),"hERG current change (%, negative = inhibition) at 10uM [%]"
1,COc1ccc(CNC(C)Cc2cccs2)cc1 (stereo not shown),-2.79
2,CC(C)(C)n1nnnc1C(c1ccc2ncccc2c1)N1CCSCC1 (stereo not shown),-18.1
3,Cc1cccc(C(=O)N2CCN(CCNC(=O)C(=O)Nc3ccc(F)cc3)CC2)c1,-38.8
4,CC(C)(C)NC(=S)NNC(=O)c1ccncc1,15.4
5,CC(C)CN(C(=O)CSc1nn(-c2ccc(Cl)cc2)c(=S)s1)C1CCS(=O)(=O)C1 (stereo not shown),-20.1
6,O=C(c1ccc(F)cc1)C1CCN(C(=O)Nc2ccc(F)cc2)CC1,-71.7
7,c1ccc(CSc2ccc3nnc(-c4ccccn4)n3n2)cc1,-69.5
8,O=C(O)c1ccccc1N/N=C/c1cc(Br)cc(Br)c1O,11.6
9,Cc1ccc(CC(=O)NCCc2ccc(S(N)(=O)=O)cc2)cc1,5.87
10,CCCC1(CCC)C(=O)NC(=NCc2ccccc2)NC1=O,12.7
11,O=c1[nH]c(CSc2nnc(COc3ccccc3)n2-c2ccccc2)nc2ccccc12,-4.92
12,CC(C)CCn1c(Sc2nc3ccccc3o2)nc2c1c(=O)[nH]c(=O)n2C,-20.8
13,COc1ccc2c(Cl)c(-c3nnc4n3CCCCC4)sc2c1,-51.2
14,CCCCn1c(N)c(N(CCOC)C(=O)CSCC(=O)Nc2cccc(C)c2)c(=O)[nH]c1=O,11.5
15,CN(C)S(=O)(=O)c1ccc(C(=O)OCC(=O)Nc2ccccc2OC(F)F)cc1,-5.82
16,COc1cc(C(CCN2CCOCC2)c2c(OC)cc(OC)c3c(C)cc(=O)oc23)cc(OC)c1OC (stereo not shown),-79.3
17,CC1CCCN(Cc2nc3c(c(=O)n(C)c(=O)n3C)n2CC(=O)c2ccccc2)C1 (stereo not shown),-8.71
18,CC(=O)Nc1cc(C(C)C)c(O)c(C(C)C)c1,-4.37
19,O=C(Cn1nnc(-c2ccccc2Cl)n1)N/N=C/c1ccc(-c2cccc(Cl)c2)o1,2.26
20,O=C(Cc1cc(=O)[nH][nH]1)N/N=C/C=C/c1ccccc1,8.93
21,Cc1cc(C)c(NC(=O)CNC(=O)c2ccc(-n3cncn3)c([N+](=O)[O-])c2)c(C)c1,-12.8
22,CCNC(=O)NC(=O)CSc1ccccc1F,10.7
23,Cc1ccc(CN2CCSc3ccc(C(=O)NCc4cccnc4)cc32)cc1,-2.7
24,Cc1ccccc1NC(=O)/C(=C\c1cccs1)NC(=O)c1ccco1,-7.17
25,COc1ccc2sc(-c3ccc(SC)cc3)c(C#CC(C)(C)O)c2c1,11.6

row,Structure (SMILES),"hERG current change (%, negative = inhibition) at 10uM [%]"
1,COc1ccc(OCC(O)CNC(=O)c2ccc(OC)cc2)cc1 (stereo not shown),14.9
2,O=C(CN(C1CCCCC1)S(=O)(=O)c1ccc(Cl)cc1)NCc1cccnc1,-74.4
3,CC1CN(Cc2cn(C)nc2-c2ccc(Oc3ccccc3)cc2)CCN1C (stereo not shown),-57.2
4,Cc1cccn2c(=O)c3cc(C(=O)NC4CCCC4)c(=N)n(CC4CCCO4)c3nc12 (stereo not shown),-74.4
5,COc1ccc(N2CC(C(=O)Nc3ccc(S(=O)(=O)N4CCOCC4)cc3)CC2=O)cc1 (stereo not shown),13.4
6,Cc1cccc(CN(C)CCc2ccccn2)c1,-15.3
7,COc1ccc(OC)c(C2C3CN(C(C)C)CC=C3C(C#N)=C(N)C2(C#N)C#N)c1 (stereo not shown),-16.2
8,COc1ccc(S(=O)(=O)N(CC(=O)NCc2cccnc2)c2ccc(F)cc2)cc1OC,4.62
9,CSc1nnc(C)c(/C=C/NOCc2cccc(F)c2)n1,4.03
10,COc1ccc(C)cc1S(=O)(=O)N(CC(=O)N1CCCC1)c1ccccc1,-37.9
11,O=C(Nc1ccncc1)c1ccc([N+](=O)[O-])cc1Cl,-3.15
12,CCOC(=O)Nc1ccc2nc(N3CCCCCC3)sc2c1,-50.6
13,Cc1ccc(NC(=O)CSc2nnc(C(F)(F)F)n2C)cc1[N+](=O)[O-],-73.6
14,CCC(=O)Nc1ccc(C(=O)CSc2nnc(-c3ccc(NS(=O)(=O)CC)cc3)o2)cc1OC,5.26
15,COc1ccc(C(=O)C2CN(C)CC2c2ccc(Cl)cc2)cc1 (stereo not shown),-73.1
16,COc1ccc(OC)c(NS(=O)(=O)c2ccc(NC(=O)c3ccc(NS(C)(=O)=O)cc3)cc2)c1,14.2
17,O=c1oc(-c2cccs2)nc2sc3c(c12)CCCC3,-1.83
18,[N-]=[N+]=NCCN1CCN(CCc2ccccc2)CCC1=O,9.16
19,COc1ccccc1C(=O)N/C(=C/c1ccc(Br)cc1)C(=O)N1CCCC1,-48.9
20,CCOc1ccc(-c2nnc(SCC(=O)N(CC)CC)n2N)cc1,5.1
21,Cc1cc(CNC(=O)CC2C(=O)NCCN2Cc2ccc(-c3ccccc3)cc2)nn1C (stereo not shown),-4.68
22,Brc1cccc(CNc2nc3ccccc3n2CCN2CCOCC2)c1,-76.3
23,CC(CN1CCCC1)OC(=O)c1ccc(F)cc1.Cl (stereo not shown),-10.1
24,Clc1ccc(CN2CCC(c3nc4ccc(Cl)cc4[nH]3)CC2)cc1,-80.7
25,CCSc1ccccc1C(=O)N1CCCC1,-5.81

row,Structure (SMILES),"hERG current change (%, negative = inhibition) at 10uM [%]"
1,CCN1CCN(C(=O)c2ccccc2N(C)S(=O)(=O)c2ccc(C)cc2)CC1,2.03
2,O=[N+]([O-])c1ccc(N2CCN(c3ccccc3O)CC2)c(Cl)c1,9.9
3,O=C(N/N=C\c1ccc(O)c([N+](=O)[O-])c1)C1COc2ccccc2O1 (stereo not shown),-4.56
4,COC1CCCN(Cc2cn(C)nc2-c2ccc(Oc3ccccc3)cc2)C1 (stereo not shown),-40.7
5,Cc1ccc(C2(c3ccccc3)NC(=O)N(CC(=O)NCc3ccccc3)C2=O)cc1C (stereo not shown),-23
6,C(=C\c1ccccc1)/CSc1nnc(-c2cccnc2)n1Cc1ccco1,-70.8
7,O=C(COc1ccc(/C=N/NC(=O)c2cc3ccccc3o2)cc1Cl)Nc1ccccc1,6.96
8,O=C(Nc1ccc(Br)cc1)NC1CCCCCCC1,2.29
9,CCOC(=O)/C(C#N)=N/Nc1ccc(S(=O)(=O)Nc2cc(OC)nc(OC)n2)cc1,-13.1
10,COCCNC(=S)N1CCc2cc(OC)c(OC)cc2C1COc1ccc(C(C)C)cc1 (stereo not shown),16.7
11,CCOC(=O)C1CN(S(=O)(=O)c2ccc(OC)cc2)c2cc(S(=O)(=O)CC)ccc2O1 (stereo not shown),-52
12,O=C(NCCc1ccccc1)c1cccc(S(=O)(=O)N2CCCCC2)c1,5.18
13,O=C(NCCNS(=O)(=O)c1ccc(C(F)(F)F)cc1)N1CCOCC1,6.84
14,COc1ccc(Cn2c(C)nc3ccc([N+](=O)[O-])cc3c2=O)cc1,-20
15,COc1ccc(NC(=O)C2CCCCN2N)cc1OCC(C)C.O=C(O)C(=O)O (stereo not shown),-5.25
16,COc1cc2cc(CCCOC(=O)c3ccc(C#N)cc3)oc(=O)c2cc1OC,-65
17,CCOC(=O)c1cc(-c2ccccc2C)n(CC2CC(c3cccc([N+](=O)[O-])c3)=NO2)n1 (stereo not shown),0.113
18,Cc1ccccc1Nc1nnc(C)c(=O)[nH]1,-11.3
19,O=C1C2CCCN2C(=O)N1CCCN1CCN(c2cccc(Cl)c2)CC1 (stereo not shown),-2.8
20,O=C(NC1CC2CCCC(C1)N2C(=O)Nc1ccccc1)c1ccncc1 (stereo not shown),0.052
21,CCN(c1ccc(F)cc1)S(=O)(=O)c1cccc2nsnc12,2.4
22,Cc1ccc(N2C(S)=C(C#N)C(=O)NC2c2cccs2)cc1 (stereo not shown),15.2
